# Source: the antibiotic and cytotoxicity screens of Wong et al. (2023)
# Screen size: about 39,000 compounds; about 1,500 (3.8%) were called active. This is one part of a sample in which actives are shown more often than they occur.
# Tested on: HSkMC (human skeletal muscle cells)
# Experiment: cytotoxicity call (relative viability < 0.9)
# Conditions: 10 µM
row,SMILES,cytotoxicity call
1,Cc1ccc(S(=O)(=O)N(C)C[C@H]2OCCCC[C@@H](C)Oc3ccc(NS(C)(=O)=O)cc3C(=O)N([C@H](C)CO)C[C@H]2C)cc1,inactive
2,O=C(N[C@H]1CC[C@@H](CC(=O)N2CCOCC2)O[C@@H]1CO)c1ccc2c(c1)OCO2,inactive
3,C[C@@H]1O[C@@H](O[C@H]2[C@H](O[C@H]3[C@H](O)[C@@H](O[C@@H]4O[C@H](CO)[C@@H](O[C@@H]5O[C@H](CO)[C@H](O)[C@H]5O)[C@H](O)[C@H]4O)[C@H](O[C@H]4CC[C@]5(C)[C@H]6CC[C@]78OC[C@@]9(CCC(C)(C)C[C@@H]97)[C@H](O)C[C@@]8(C)[C@]6(C)CC[C@H]5C4(C)C)O[C@@H]3C(=O)O)O[C@H](CO)[C@H](O)[C@@H]2O)[C@H](O)[C@H](O)[C@H]1O,inactive
4,C[C@@H]1CN([C@@H](C)CO)C(=O)Cc2cc(NC(=O)Nc3ccc(F)cc3)ccc2O[C@@H]1CN(C)CC1CCCCC1,inactive
5,CCC(C)C1OC2(C=CC1C)CC1CC(CC=C(C)C(OC3CC(OC)C(OC4CC(OC)C(NC(C)=O)C(C)O4)C(C)O3)C(C)C=CC=C3COC4C(O)C(C)=CC(C(=O)O1)C34O)O2 (centres undefined),inactive
6,C[C@H]1CN([C@@H](C)CO)C(=O)Cc2cc(NC(=O)Nc3ccc(F)cc3)ccc2O[C@H]1CN(C)Cc1ccc(-c2ccccc2)cc1,active
7,Cc1noc(C)c1NC(=O)N(C)C[C@@H]1Oc2ccc(NS(=O)(=O)c3cn(C)cn3)cc2C(=O)N([C@H](C)CO)C[C@@H]1C,inactive
8,C[C@@H]1CN([C@H](C)CO)C(=O)Cc2cc(NC(=O)Nc3ccc(C(F)(F)F)cc3)ccc2O[C@H]1CN(C)C(=O)Nc1ccc(C(F)(F)F)cc1,active
9,Cc1noc(C)c1S(=O)(=O)Nc1ccc2c(c1)CC(=O)N([C@H](C)CO)C[C@H](C)[C@H](CN(C)Cc1ccc3c(c1)OCO3)O2,inactive
10,C[C@@H]1CN([C@@H](C)CO)S(=O)(=O)c2ccc(Br)cc2O[C@H]1CN(C)C(=O)c1ccncc1,inactive
11,C[C@H]1CN([C@@H](C)CO)C(=O)Cc2cc(NC(=O)Nc3cccc(C(F)(F)F)c3)ccc2O[C@H]1CN(C)S(=O)(=O)c1ccc(Oc2ccccc2)cc1,inactive
12,COc1ccc2c3c(n(c2c1)C)[C@@H](CO)N(C[C@]13CCN(CC1)C(=O)c1ccccc1F)C(=O)Nc1ccc(cc1)F,inactive
13,Cc1cc(-c2cc(OC(=O)c3ccccc3)ccc2Cl)cc2nnc(Nc3ccc(OCCN4CCCC4)cc3)nc12,active
14,C[C@H]1CN([C@@H](C)CO)C(=O)Cc2cc(NS(=O)(=O)c3ccc(F)cc3)ccc2O[C@@H]1CN(C)Cc1ccc(Cl)c(Cl)c1,inactive
15,COc1ccc(NC(=O)N(C)C[C@H]2OCCCC[C@H](C)Oc3ccc(NC(=O)c4ccccc4)cc3C(=O)N([C@@H](C)CO)C[C@@H]2C)cc1,inactive
16,C[C@@H](NC(=O)C[C@@H]1CC[C@H](NC(=O)CN2CCOCC2)[C@@H](CO)O1)c1ccccc1,inactive
17,C[C@H](CO)N1C[C@H](C)[C@H](CN(C)S(=O)(=O)c2ccc(F)cc2)Oc2cc(C#Cc3ccncc3)ccc2S1(=O)=O,inactive
18,COc1ccc(S(=O)(=O)Nc2ccc3c(c2)CC(=O)N([C@H](C)CO)C[C@@H](C)[C@H](CN(C)Cc2ccc(Cl)c(Cl)c2)O3)cc1,inactive
19,c1ccc(CNc2ccc3c(ccc4c5ccccc5[nH]c34)n2)cc1,active
20,CC(=O)N(C)C[C@@H]1Oc2ncc(C#CC(C)(C)O)cc2C(=O)N([C@@H](C)CO)C[C@@H]1C,active

row,SMILES,cytotoxicity call
1,O=C(C[C@@H]1CC=CC[C@H](NC(=O)OCC2c3ccccc3-c3ccccc32)C(=O)O[C@@H](c2ccccc2)CNC1=O)N[C@@H](CO)Cc1ccccc1,active
2,Cn1nc(C2CC2)cc1N,inactive
3,COc1ccc(NC(=O)Nc2ccc3c(c2)C(=O)N([C@@H](C)CO)C[C@@H](C)[C@H](CN(C)S(=O)(=O)c2ccc(F)cc2)OCCCC[C@@H](C)O3)cc1,inactive
4,C[C@@H]1CC[C@@]2(OC1)O[C@H]1C[C@H]3[C@H]4CC=C5C[C@@H](O[C@@H]6O[C@H](CO)[C@@H](O[C@@H]7O[C@@H](C)[C@H](O)[C@@H](O)[C@H]7O[C@@H]7O[C@@H](C)[C@H](O)[C@@H](O)[C@H]7O)[C@H](O)[C@H]6O)CC[C@]5(C)[C@@H]4CC[C@]3(C)[C@H]1[C@@H]2C,active
5,c1ccc(-c2nn(-c3ccccc3)c3c2cnc2ccccc23)cc1,inactive
6,CC(C)NC(=N)NC(=N)Nc1ccc(Cl)cc1.Cl,inactive
7,Cc1ccc(S(=O)(=O)N(C)C[C@H]2Oc3ccc(NS(C)(=O)=O)cc3CC(=O)N([C@@H](C)CO)C[C@@H]2C)cc1,inactive
8,C[C@H]1CN([C@@H](C)CO)C(=O)c2cc(NC(=O)NC3CCCCC3)ccc2O[C@H]1CN(C)S(=O)(=O)c1cn(C)cn1,inactive
9,Cc1ccc(S(=O)(=O)N(C)C[C@@H]2OCCCC[C@@H](C)Oc3ccc(NS(=O)(=O)c4ccc(F)cc4)cc3C(=O)N([C@H](C)CO)C[C@H]2C)cc1,active
10,COc1ccc(NC(=O)Nc2ccc3c(c2)[C@H]2C[C@H](CC(=O)N4CCN(C)CC4)O[C@@H](CO)[C@H]2O3)cc1,inactive
11,Cc1noc(C)c1S(=O)(=O)N(C)C[C@H]1Oc2ccc(NC(=O)Cc3ccccc3)cc2CC(=O)N([C@@H](C)CO)C[C@H]1C,inactive
12,C[C@H]1CCCCO[C@H](CN(C)S(=O)(=O)c2ccc(Cl)cc2)[C@@H](C)CN([C@@H](C)CO)C(=O)c2cc(NS(=O)(=O)c3ccc(Cl)cc3)ccc2O1,inactive
13,C[C@H](CO)N1C[C@H](C)[C@@H](CN(C)C(=O)Nc2cccc3ccccc23)OCCCC[C@H](C)Oc2ccc(NC(=O)Nc3ccc(C(F)(F)F)cc3)cc2C1=O,inactive
14,COc1ccc(S(=O)(=O)N(C)C[C@H]2Oc3ccc(NC(=O)Nc4c(C)noc4C)cc3C(=O)N([C@@H](C)CO)C[C@H]2C)cc1,inactive
15,C[C@@H]1CN([C@@H](C)CO)C(=O)c2cc(NC(=O)Nc3ccc(C(F)(F)F)cc3)ccc2O[C@@H]1CN(C)C(=O)Nc1ccc(F)cc1,active
16,O=C(CN1CCOCC1)NCC[C@@H]1CC[C@H](NS(=O)(=O)c2ccc(Cl)cc2)[C@@H](CO)O1,inactive
17,COc1ccc(NC(=O)Nc2ccc3c(c2)C(=O)N([C@@H](C)CO)C[C@H](C)[C@@H](CN(C)CC2CCCCC2)O3)cc1,inactive
18,C[C@H](CO)N1C[C@H](C)[C@@H](CN(C)Cc2ccccc2)OCCCC[C@H](C)Oc2ccc(NC(=O)Nc3cccc4ccccc34)cc2C1=O,active
19,O=[N+]([O-])c1ccc(NCCNCCO)cc1,inactive
20,Cc1noc(C)c1NC(=O)N(C)C[C@@H]1Oc2ccc(NC(=O)Cn3cnnn3)cc2C(=O)N([C@@H](C)CO)C[C@@H]1C,inactive

row,SMILES,cytotoxicity call
1,CC1(C)CCC2(C(=O)O)CCC3(C)C(=CCC4C5(C)CCC(O)C(C)(C)C5CCC43C)C2C1 (centres undefined),inactive
2,C[C@H](CO)N1C[C@H](C)[C@H](CN(C)Cc2ccncc2)OCCCC[C@H](C)Oc2ccc(NC(=O)NC3CCCCC3)cc2C1=O,inactive
3,C[C@@H]1CN([C@H](C)CO)C(=O)c2cc(NC(=O)Nc3ccc(F)cc3)ccc2O[C@@H]1CN(C)Cc1ccc(Oc2ccccc2)cc1,active
4,C[C@@H]1CN([C@@H](C)CO)C(=O)c2cc(NS(=O)(=O)c3ccc(Cl)cc3)ccc2O[C@@H](C)CCCCO[C@H]1CN(C)C(=O)c1ccncc1,inactive
5,C[C@@H]1CCCCO[C@@H](CN(C)C(=O)CCC(F)(F)F)[C@H](C)CN([C@H](C)CO)C(=O)c2cc(NC(=O)c3ccccc3)ccc2O1,inactive
6,C[C@@H]1CN([C@H](C)CO)C(=O)Cc2cc(NC(=O)Nc3ccc(F)cc3)ccc2O[C@@H]1CN(C)Cc1ccc(Oc2ccccc2)cc1,active
7,COc1ccc(S(=O)(=O)N(C)C[C@H]2Oc3c(NC(=O)c4cc(C)nn4C)cccc3C(=O)N([C@H](C)CO)C[C@@H]2C)cc1,inactive
8,C[C@@H]1CN([C@@H](C)CO)C(=O)Cc2cc(NS(=O)(=O)c3cccs3)ccc2O[C@@H]1CN(C)Cc1ccc(-c2ccccc2)cc1,inactive
9,CCS(=O)(=O)NCC[C@@H]1CC[C@@H](NC(=O)Cc2ccccn2)[C@H](CO)O1,inactive
10,C[C@@H]1CN([C@H](C)CO)C(=O)c2cccc(NC(=O)Nc3ccc(C(F)(F)F)cc3)c2O[C@H]1CN(C)CC1CCCCC1,active
11,COc1ccc(CN(C)C[C@H]2Oc3ccc(NC(=O)Nc4cccc5ccccc45)cc3CC(=O)N([C@@H](C)CO)C[C@H]2C)cc1,inactive
12,CO[C@@H]1[C@H](O[P@@](=O)(OC[C@H]2O[C@@H](n3cnc4c(N)ncnc43)C[C@@H]2O)SCOC(=O)OC(C)C)[C@@H](CO)O[C@H]1n1ccc(=O)[nH]c1=O,inactive
13,COc1ccccc1CN(C)C[C@@H]1OCc2ccccc2-c2c(n(C)c3ccccc23)C(=O)N([C@H](C)CO)C[C@@H]1C,inactive
14,C[C@@H]1CCCCO[C@@H](CN(C)C(=O)C2CCCCC2)[C@H](C)CN([C@H](C)CO)C(=O)c2cc(NC(=O)Nc3ccc4c(c3)OCO4)ccc2O1,inactive
15,CO[C@@H]1CN(C)C(=O)c2ccc(NS(C)(=O)=O)cc2OC[C@@H](C)N(S(=O)(=O)CC(F)(F)F)C[C@H]1C,inactive
16,CC(C)NC(=O)N(C)C[C@@H]1OCCCC[C@H](C)Oc2ccc(NC(=O)C3CCCCC3)cc2C(=O)N([C@H](C)CO)C[C@@H]1C,inactive
17,COc1cc(N2CCC(N)CC2)ccc1Nc1ncc(Cl)c(-c2c[nH]c3ccccc23)n1,active
18,C[C@H]1CCCCO[C@H](CN(C)C(=O)Nc2ccc(C(F)(F)F)cc2)[C@@H](C)CN([C@@H](C)CO)C(=O)c2cc(NS(=O)(=O)c3ccc(F)cc3)ccc2O1,active
19,C[C@H]1CCCCO[C@@H](CN(C)Cc2ccc(C(F)(F)F)cc2)[C@@H](C)CN([C@@H](C)CO)C(=O)c2cc(NS(=O)(=O)c3ccc(Cl)cc3)ccc2O1,inactive
20,C[C@H](CO)N1C[C@H](C)[C@@H](CN(C)Cc2ccc(C(=O)O)cc2)OCCCC[C@H](C)Oc2ccc(NC(=O)CCC(F)(F)F)cc2C1=O,inactive
